PubChem BioAssay AID651813 (National Center for Advancing Translational Sciences (NCATS), 2012)
Among all 2,100 compounds or so, about 1,100 (52%) were called active. Roughly 27% stayed inconclusive and do not appear here. So high a share suggests a set chosen from earlier hits. This is one part of the list. A number with no mark means an inactive call. The call rests on the fitted dose curve; in most records, active means well fitted inhibition curve with a large enough effect; inconclusive means small, poorly fitted or top-dose-only effect; inactive means no such curve, though single readings can be large or run the other way.

target: DNA dC->dU-editing enzyme APOBEC-3G (Homo sapiens) (UniProt Q9HC16); test: qHTS for inhibitors of Vif-A3G interactions: Cherry picks counterscreen; conditions: HeLa A3G-eYFP + Vif (tagged APOBEC3G with the HIV-1 protein that degrades it), eYFP fluorescence, 24 h;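 further: hits raise yellow fluorescence by blocking Vif-driven A3G-eYFP degradation; nearly all actives have a fitted effect of over 70% in size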;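 on max response: max response given as percent of control signal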
Sequence (Q9HC16 whole entry, looked up): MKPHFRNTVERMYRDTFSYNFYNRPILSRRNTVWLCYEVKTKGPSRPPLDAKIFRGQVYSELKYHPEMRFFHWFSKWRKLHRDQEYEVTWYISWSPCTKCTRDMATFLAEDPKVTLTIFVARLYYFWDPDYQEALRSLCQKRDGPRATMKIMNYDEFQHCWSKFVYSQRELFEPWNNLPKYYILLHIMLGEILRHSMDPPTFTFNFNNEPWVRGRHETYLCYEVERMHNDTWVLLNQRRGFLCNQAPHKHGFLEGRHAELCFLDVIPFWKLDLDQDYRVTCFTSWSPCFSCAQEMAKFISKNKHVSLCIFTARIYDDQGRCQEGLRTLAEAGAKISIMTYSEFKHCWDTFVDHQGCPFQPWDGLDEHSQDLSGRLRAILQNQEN
Procedure, shortened: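 HeLa cells stably expressing A3G-eYFP and Vif were treated for 24 h at 37 deg C with compounds at several concentrations; yellow fluorescence (Ex 488 nm, Em 500-530 nm) read by Acumen Explorer, MG132 as positive control.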
Potency means the concentration at half of the fitted maximal effect.

Structure (SMILES) | Potency | max response [%]
CSc1nsc(/C=C/Nc2ccc(C)cc2)c1C#N | 15.8 µM (active) | 
CCC(=O)OCc1cnc(C)c2oc(=O)c(C(=O)Nc3ccccc3C(F)(F)F)cc12 |  | -2.09
CNC(=O)C(Sc1nc(C)nc2c1oc1ccccc12)C(C)=O (stereo unspecified) |  | -16.6
NC(=O)C1CCN(c2nc3ccccc3nc2NS(=O)(=O)c2ccc(Br)cc2)CC1 |  | -5.92
NC(=O)c1ccccc1NC(=S)NC(=O)CCc1ccccc1 | 5.59 µM (active) | 
CSc1nc2ccccc2cc1/C=C(\C#N)c1cccc(C)c1 | 12.5 µM (active) | 
CC(=O)c1cccc(-c2ccnc3c2CC(C(=O)NCc2ccc(F)c(F)c2)O3)c1 (stereo unspecified) | 2.8 µM (active) | 
COc1cc(/C=C2\C(=N)N3N=CSC3=NC2=O)cc(Br)c1OC(=O)c1ccco1 |  | 43.8
COc1ccc(OC)c(-c2cc(-c3cccnc3)nc(N)c2C#N)c1 | 5.59 µM (active) | 
Cc1ccc2c(/C=C/c3c[nH]c4ccccc34)ccnc2c1C | 5.8 µM (active) | 
CN(C)c1ccc(/C=C/c2ccnc3ccc(N)cc23)cc1 | 18.4 µM (active) | 
O=C(/C=C/c1ccncc1)c1cc(Cl)ccc1O |  | -22.8
CN1C(=O)N(C)c2ccc(C=O)c3cccc1c23 |  | 1.02
Cc1ccc(S(=O)(=O)Nc2cc(Cl)c(O)c3ncccc23)cc1 |  | 10.1
O=C(NCc1ccccc1)C1Cc2c(-c3cccc(F)c3)ccnc2O1 (stereo unspecified) | 1.4 µM (active) | 
CC(C)NC(=S)N/N=C/c1sc(N2CCCCC2)nc1-c1cccs1 | 20.6 µM (active) | 
CC(CC(=O)Nc1ccc2c(c1)c(=O)n(C)n2-c1ccccc1F)c1ccccc1 (stereo unspecified) | 15.8 µM (active) | 
CS(=O)(=O)Nc1ccc(C2=NN(S(=O)(=O)c3ccccc3)C(c3cccs3)C2)cc1 (stereo unspecified) | 20.6 µM (active) | 
N#C/C(=C\c1ccc(-c2ccc(C(=O)O)cc2)o1)c1nc2ccccc2[nH]1 | 4.61 µM (active) | 
COC(=O)c1cc(Nc2nc3ccccc3nc2NS(=O)(=O)c2ccc(C)cc2)ccc1Cl |  | -22.7
O=[N+]([O-])c1cc(O)c2ncccc2c1 |  | -9.81
CC(C)CC(=O)NC(=S)N(Cc1ccccc1)Cc1ccccc1 |  | -12.5
CCc1ccc2nc(SCC(=O)Nc3ccccc3N3CCOCC3)c(C#N)cc2c1 | 1.64 µM (active) | 

Structure (SMILES) | Potency | max response [%]
COCCCNC(=S)N/N=C/c1cccc(OC)c1O |  | 7.9
O=C(C(=O)N1CCN(c2ccccc2Cl)CC1)c1c[nH]c2ccccc12 |  | -13.1
CC(=O)c1c(C)oc2c1cc(NS(=O)(=O)c1ccc(Br)cc1)c1ccccc12 | 1.64 µM (active) | 
Cc1cccc(N2CCN(Cc3cn(C)nc3-c3ccccc3F)CC2)n1 | 5.59 µM (active) | 
COc1cc(NC(=O)C2=C(N3CCOCC3)/C(=C\c3ccc(N(C)C)cc3)CCC2)cc(OC)c1OC | 3.53 µM (active) | 
COc1ccc(C(=O)/C=C2/c3ccccc3CC(C)(C)N2C)cc1 | 12.5 µM (active) | 
CN[C@H]1CCc2cc(OC)c(OC)c(OC)c2-c2ccc(N(C)CC(OC)OC)c(=O)cc21 | 6.27 µM (active) | 
NNC(=O)c1oc2nc(-c3ccccc3)cc(-c3ccco3)c2c1N | 18.4 µM (active) | 
COc1ccccc1N1N=C(c2ccc([N+](=O)[O-])cc2)CC1c1ccccc1 (stereo unspecified) | 1.25 µM (active) | 
CCOC(=O)c1cc(-c2ccccc2C)n(CC2CC(c3ccc(OC)cc3)=NO2)n1 (stereo unspecified) |  | -3.65
CCCC(=O)NC1=C(Cl)C(=O)c2ccccc2C1=O |  | 62.1
CC(O)CN(CC(C)O)c1ccc2c(c1)Cc1cc([N+](=O)[O-])ccc1-2 (stereo unspecified) | 0.58 µM (active) | 
CC(C)(C)NC(=S)N/N=C\c1ccc(-c2ccc([N+](=O)[O-])cc2)o1 | 10.3 µM (active) | 
O=C(COC(=O)c1ccc(NS(=O)(=O)c2cccs2)cc1O)NCc1ccccc1 | 4.44 µM (active) | 
N#C/C(=C\c1ccc(-c2ccc(F)cc2F)o1)c1nc2ccccc2[nH]1 | 8.2 µM (active) | 
COc1cc(C(=O)NCC(=O)N2CCN(S(=O)(=O)c3cc(C)ccc3C)CC2)cc(OC)c1OC | 9.94 µM (active) | 
CCOC(=O)c1ccc(NC(=O)CSc2nc(-c3ccc(OC)cc3)cc(C(F)(F)F)c2C#N)cc1 | 23.1 µM (active) | 
COc1cc(/C=C/c2ccnc3ccccc23)ccc1N(C)C | 18.4 µM (active) | 
Cc1cc(/C=C2\NC(=S)N(C)C2=O)ccc1N1CCCC1 | 5.59 µM (active) | 
COc1ccc2oc(=O)c(-c3nc4ccccc4o3)cc2c1 | 10.3 µM (active) | 
COc1cc2nc(/C=C/c3ccc(N(C)C)cc3)sc2cc1SC | 5.17 µM (active) | 
Cc1ccc2nc(C)c(C(=O)NN=C3CCCCCC3)n2c1 |  | -10.3
CCCCCn1c(=O)[nH]c2cc(C(=O)Nc3cc(OC)cc(OC)c3)ccc2c1=O |  | -23.9

Structure (SMILES) | Potency | max response [%]
Cc1ccc(N=C2NC(=O)CC(C(=O)Nc3ccc4c(c3)OCO4)S2)cc1 (stereo unspecified) |  | -13.3
CSCC[C@H](NC(=O)[C@H](Cc1ccccc1)n1c(=O)[nH]c2ccccc2c1=O)C(=O)N1CCC[C@@H]1C(=O)O |  | 6.25
COc1cc2c3nnc(-c4ccc(F)cc4)c-3cn(Cc3ccccc3F)c2cc1OC | 20.6 µM (active) | 
CN1/C(=C\C=C2/SC(=S)NC2=O)C(C)(C)c2ccccc21 | 3.53 µM (active) | 
COc1ccc(S(=O)(=O)NCc2ccccn2)cc1NC(=O)c1ccc(C)cc1 | 11.2 µM (active) | 
CC(=O)c1cc(NC(=O)c2ccc(Cl)cc2)c(=O)oc1/C=C/N(C)C | 7.04 µM (active) | 
CCN(CCCN(C)C)c1ccc(/C=C/c2ccnc3ccccc23)cc1 | 18.4 µM (active) | 
Cc1ccc(/C=C2/NC(=O)N(Cc3ccccc3F)C2=O)s1 | 8.2 µM (active) | 
Cc1ccc(C=Nc2ccccc2C(N)=O)s1 | 2.5 µM (active) | 
COc1ccc(NC(=O)C2Cc3c(-c4cccc(C(C)=O)c4)ccnc3O2)cc1 (stereo unspecified) | 3.96 µM (active) | 
CC(C)n1cc(NC(=O)c2cc(-c3ccccc3)on2)cn1 | 5.59 µM (active) | 
Cc1cc2nc3c(=O)n(C4CCCCC4)c(=O)[nH]c3nc2cc1N | 7.31 µM (active) | 
C=CCSc1nc2ccccc2n1C(=O)/C=C/c1cc(OC)c(OC)c(OC)c1 | 8.86 µM (active) | 
COc1cc(OC)c(/C=C/c2ccnc3ccccc23)c(OC)c1 | 7.31 µM (active) | 
N#Cc1cccc(NC(=O)CSc2ccc3c4c(cccc24)C(=O)c2ccccc2-3)c1 | 4.61 µM (active) | 
CCC1=Nc2cc(C(=O)NCc3cccnc3)ccc2Sc2ccc(C)cc21 | 12.5 µM (active) | 
CCCN1C(=O)S/C(=C/c2ccc(N3CCOCC3)o2)C1=O |  | 50.5
Cc1ccc(S(=O)(=O)C(C#N)c2nc3ccccc3nc2N2CCCC2)cc1 (stereo unspecified) | 16.4 µM (active) | 
CCc1ccc(NC(=O)c2sc3nc(C)c(C(=O)Nc4ccc(C)cc4C)c(-c4ccco4)c3c2N)cc1 | 23.1 µM (active) | 
COc1ccc(NC(=S)NN(C)C(=S)Nc2ccc(OC)cc2)cc1 | 6.27 µM (active) | 
C/C(=N\NC(=S)NCc1ccccc1)c1cccs1 |  | -28.6
COc1ccc(NC(=O)c2ccc3c(c2)c(C)c(C)n3Cc2ccc(F)cc2)cc1 | 5.17 µM (active) | 
COc1ccc2nc3ccccc3nc2c1NC(=O)c1ccc(Br)cc1 | 14.6 µM (active) | 

Structure (SMILES) | Potency | max response [%]
Cc1ccc2nc(/C(C#N)=C/c3ccc(-c4cccc(Cl)c4)o3)[nH]c2c1 | 8.2 µM (active) | 
O=C(CSc1ccccc1)Nc1nc2ccccc2[nH]1 | 9.94 µM (active) | 
CCCC(=O)NC(c1ccc(OC)cc1)c1ccc2cccnc2c1O (stereo unspecified) |  | -9.5
CCN(CC)c1ccc2c(c1)OC(N)=C(C#N)C2c1cccnc1 (stereo unspecified) | 15.8 µM (active) | 
Cc1cccc2[nH]cc(/C=C3/C=Nc4ccccc43)c12 | 18.4 µM (active) | 
COc1ccc(OC)c(S(=O)(=O)N/N=C\c2cn(CC(N)=O)c3ccccc23)c1 | 15.8 µM (active) | 
N#CCSc1ccccc1NC(=O)CN1C(=O)C2CC=CCC2C1=O (stereo unspecified) | 11.2 µM (active) | 
COc1ccc(-c2cc(C(F)F)n3ncc(C(=O)N4CCc5ccccc54)c3n2)cc1 | 2.23 µM (active) | 
CCOc1ccc(NC(=O)/C(C#N)=C/c2ccc(N3CCCC3)c(C)c2)cc1 | 2.06 µM (active) | 
COc1ccc(C(=O)Nc2sc3c(c2C#N)CCN(C(C)=O)C3)cc1 | 12.5 µM (active) | 
N#C/C(=C/c1ccc(O)c(O)c1)c1nc2ccccc2[nH]1 | 3.14 µM (active) | 
c1cncc(-c2nc(NCc3cccs3)c3ccccc3n2)c1 |  | -5.92
COC(=O)C1=C(C)NC2=C(C(=O)CC(c3cccs3)C2)C1c1ccsc1 (stereo unspecified) | 12.5 µM (active) | 
C=CCN=c1scc(-c2ccc(F)cc2)n1/N=C/c1ccccn1 |  | -11.2
CC(C)CN(CC(C)C)S(=O)(=O)c1ccc(C(=O)Nc2sc3c(c2C(N)=O)CCN(C(C)C)C3)cc1 | 18.4 µM (active) | 
CCC(C)Sc1cccc(-c2nc3cc(C)ccn3c2NC2CCCCC2)c1 (stereo unspecified) |  | 18.8
CCOc1ccccc1C(=O)Nc1c(C(=O)Nc2ccc(F)cc2)oc2ccccc12 | 2.06 µM (active) | 
c1ccc(Nc2nc(-c3ccccn3)cs2)cc1 |  | 16.2
CN(C)CCCNc1cc(N2CCN(C3CCCCC3)CC2)c2noc3c2c1C(=O)c1ccccc1-3 | 1.84 µM (active) | 
CC(=O)Nc1sc(/C(C#N)=C/c2ccc(Cl)c(Cl)c2)nc1-c1ccc(C)cc1 | 0.731 µM (active) | 
Cc1[nH]c2ccccc2c1/C=C/c1ccc2ccccc2n1 | 16.4 µM (active) | 
COc1cc(/C=C2\SC(N)=NC2=O)cc(Br)c1O | 17.7 µM (active) | 
